Screening results as filed in PubChem.
Most compounds without a hit are left out; they make up all but 3.4% or so of the library.
MITF TRPM1 HTS: activators of MITF-driven TRPM1 promoter reporter, primary screen, cell-based, SK-MEL-5, luciferase, single point; 0.75% of 300,000 active; activation, % at 12.5 µM; SK-MEL-5 TRPM1-promoter luciferase, 24 h; % of positive control, neutral wells = 0; AID 588334, 2011;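 active = mean activation of at least 80% with every replicate also reaching 80%; inconclusive = mean reaches 80% but some replicate falls short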;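 also: 0% = neutral control wells and 100% = parthenolide positive control wells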
Env fusion inh: inhibitors of HIV-1 Env-driven cell-cell fusion, primary screen, HeLa-JRFL effector, CEM21 target cells, luciferase; inhibition, % at 12.3 µM; 1.1% of 360,000 active; AID 651610, 2012;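 active = mean replicate inhibition score of at least 50 and every replicate individually at or above 50; inconclusive = only one of the two criteria met; inactive = mean below 50 and not all replicates reaching 50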;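 also: 0% = plate neutral controls and 100% = maraviroc near 300 nM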
miR-122 sensor: miR-122 Renilla sensor signal increase in Huh7, primary screen, miR-122 inhibitor project, cell-based, single point, plate reader; Huh7 miR-122 Renilla luciferase sensor, 48 h; neutral wells = 0, positive control = 100; activation (reporter increase), % at 12.5 µM; 0.3% of 340,000 active; AID 602342, 2012;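 active = mean replicate activation score at least 90 and every replicate individually at or above 90; inconclusive = only one of the two criteria met; inactive = neither criterion met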;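 also: higher luciferase means less miR-122 activity so hits act as miR-122 inhibitors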
Wnt act: Wnt/beta-catenin pathway activators, primary screen, cell-based, plate reader, single point; 1.2% of 300,000 active; Wnt/beta-catenin reporter cell assay, activator; activation, % at 9.35 µM; in the data active = activation above about 30%, passing the limit was not always enough; inconclusive = no clear call, values can overlap the other calls;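 also: 0% = neutral control wells and 100% = positive control wells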
esBAF inh: Bmi1 luciferase reporter increase in mESCs, primary screen, esBAF inhibitor project, mouse ES cells, Bmi1 luciferase knock-in, single point | reporter increase, % at 12.5 µM | 24 h; 100% = twice the neutral-well signal | 2% of 350,000 active | AID 602393, 2012; in the data active = activation above about 40%; inconclusive = no clear call, values can overlap the other calls;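 also: 0% = median of the plate's neutral control wells and 100% = double that signal; a rise in the Bmi1 reporter signal indicates esBAF inhibition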
* = called active by the depositor; ? = inconclusive; . = not tested or not shown; [ ] = remark or other dose.

SMILES	MITF TRPM1 HTS	Env fusion inh	miR-122 sensor	Wnt act	esBAF inh
CO[C@H]1CN(C)C(=O)c2ccc(NC(=O)c3cc(C)on3)cc2OC[C@H](C)N(C(C)=O)C[C@H]1C	.	4.0[16.7 µM]	-6.4[16.7 µM]	.	1.2
Cc1cc[n+](CC[n+]2ccc(C)cc2)cc1	-8.2	-31.1	-4.4	0.5	1.2
C[C@@H]1CN([C@@H](C)CO)C(=O)Cc2cc(NC(=O)Cc3cn(C)c4ccccc34)ccc2O[C@@H]1CN(C)S(=O)(=O)c1ccccc1	.	24.8[16.7 µM]	-0.8[16.7 µM]	.	-0.6
O=C1N=C(N2CCOCC2)S/C1=C1\C(=O)N(Cc2ccccc2)c2ccccc21	74.3	-144.3	0.8	5.6	52.2*
NC(c1csc(NC(=O)Nc2cccc(Cl)c2)n1)c1ccccc1Cl (stereo unspecified)	.	75.6*	53.3	-4.7	-9.2
CCCn1c(NC(=O)c2ccccc2)nc2ccccc21	-5.6	.	10.0	.	4.3
CC(=O)c1cccc(NC(=O)CCCOc2ccc(C)cc2)c1	-7.1	9.6	-1.1	0.9	-0.3
Clc1ccccc1-c1nc2ccccc2[nH]1	.	-42.2	-3.5	47.7*	.
CCc1ccc(C2=NNC(=Nc3cccc(S(=O)(=O)N(C)C)c3)SC2)cc1	-45.5	80.0*	.	-11.5	.
CCC(=O)Nc1sc(C(=O)Nc2ccccc2F)c(C)c1C(=O)OC	?	-79.2	.	-5.8	.
C[C@@H]1CN([C@H](C)CO)S(=O)(=O)c2ccc(C#Cc3ccccc3F)cc2O[C@@H]1CN(C)C	.	-0.3[16.7 µM]	0.2[16.7 µM]	.	-4.1
CC(C)C#Cc1cnc2c(c1)C(=O)N([C@@H](C)CO)C[C@H](C)[C@H](CN(C)C(=O)c1ccccc1F)O2	.	11.1[16.7 µM]	-11.8[16.7 µM]	.	-1.7
O=C1N(Cc2cccc(Cl)c2)C[C@@H]2C[C@@H](c3ccccn3)N3CCC[C@@]123	-2.1	1.2	-6.3	33.1*	0.1
COc1ccc(C)cc1S(=O)(=O)Nc1cc2c3c(c1)CC(=O)N3CCC2	-3.1	-3.7	34.5	-0.1	.
O=C(O)c1ccc(N/N=C/c2c[nH]c3ccccc23)cc1	-54.7	58.7*	-3.9	-1.2	-42.4
O=C(CSC1=Nc2ccccc2C2CC=NN12)Nc1ccc2c(c1)OCO2 (stereo unspecified)	-2.1	-2.6	17.9	-0.2	-3.8
NC(=O)C1CCCN(C(=O)c2ccc(S(=O)(=O)N3CCCCCC3)cc2)C1 (stereo unspecified)	-3.5	33.0	-5.5	-2.1	-6.2
CCc1cccc2c(C(=O)COC(=O)c3nccnc3N)c[nH]c12	30.5	-24.6	.	10.5	78.6*
O=C(NC1CCC1)[C@H]1[C@H](CO)[C@H]2Cn3c(ccc(C4=CCCC4)c3=O)[C@H]2N1C(=O)C1CCCC1	.	.	4.3[16.7 µM]	.	-1.1
Cc1ccc(NC(=O)CSc2nc(-c3ccco3)cc(C(F)(F)F)n2)cc1C	-6.3	55.8*	44.7	.	-11.3
N#C[C@@H]1[C@@H](c2ccccc2)[C@H](CO)N1C(=O)Nc1cccc(F)c1	.	.	.	.	-1.1
O=C(COc1ccc(Cl)cc1Cl)Nc1ccccc1F	.	-102.0	0.3	44.6*	.
C=CCn1c(CC(=O)OC)csc1=Nc1ccc(C(C)=O)cc1	51.5	.	-5.6	-0.5	54.9*
Cc1cccc(NS(=O)(=O)c2csc(C(N)=O)c2)c1	-1.9	5.4	110.6*	2.0	2.3
O=C(COC(=O)c1ccc2ncsc2c1)Nc1cccc(Cl)c1	10.0	.	2.9	-1.9	14.3
SMILES	MITF TRPM1 HTS	Env fusion inh	miR-122 sensor	Wnt act	esBAF inh
COc1ccc(-c2ccc(C)cc2)cc1[C@H]1[C@H]2C=CC[C@@H](C)[C@@H]2C(=O)N1Cc1ccccc1	-0.3	56.0*	14.9	25.6	2.2
CNC[C@H]1Oc2c(NC(=O)Nc3ccc(C(F)(F)F)cc3)cccc2C(=O)N([C@@H](C)CO)C[C@H]1C	.	63.4*[16.7 µM]	-0.9[16.7 µM]	.	1.3
CCNc1nc2c(c(=O)n(C)c(=O)n2C)n1Cc1ccc(Cl)cc1	.	60.1*	-12.1	-6.6	-24.2
Cc1noc(C)c1NC(=O)N(C)C[C@@H]1OCCCC[C@@H](C)Oc2ccc(NS(=O)(=O)c3ccc(Cl)cc3)cc2C(=O)N([C@H](C)CO)C[C@@H]1C	.	27.2[16.7 µM]	8.4[16.7 µM]	.	-6.6
CCCn1cnc2c(cnn2-c2ccc(F)cc2)c1=O	38.1	.	.	.	52.4*
O=C(N[C@@H]1C=C[C@H](CC(=O)N2CCCCC2)O[C@H]1CO)c1ccc2c(c1)OCO2	.	16.6[16.7 µM]	.	.	1.1
CCOC(=O)[C@H]1[C@H]2COc3ccc(Br)cc3[C@@H]2N2C(=O)c3c(C)cc(C)cc3NC(=O)[C@@]12C	-0.7	67.0*	-0.5	-4.6	-4.6
CC(C)Nc1ncnc2ccc(Br)cc12	-6.6	55.1*	.	.	.
O=C(NCCc1nnc2ccccn12)c1cccs1	28.9	-25.1	1.3	5.8	27.9
CN(C)C(=O)C[C@H]1C[C@H]2c3cc(NC(=O)C4CCC4)ccc3O[C@H]2[C@@H](CO)O1	.	-40.3[16.7 µM]	0.2[16.7 µM]	.	-4.8
CC(C)(C)NC(=O)C(c1ccccc1)N(C(=O)C1CSC(=O)C1)c1ccccc1 (stereo unspecified)	-5.3	64.7*	-1.7	-1.7	-1.5
O=C(COC(=O)c1ccccc1)NCC1CCCO1 (stereo unspecified)	8.1	.	.	.	49.0*
CC(C)NC(=O)N[C@H]1CC[C@@H](CCNC(=O)C2CCOCC2)O[C@@H]1CO	.	-4.4[16.7 µM]	-9.3[16.7 µM]	.	2.0
CN(C)C(=O)c1cccc(-c2cnc3c(NC=O)cc(-c4cccc(C(F)(F)F)c4)cn23)c1	.	56.0*	.	-14.6	-7.4
O=[N+]([O-])c1ccc(Cc2nnc(-c3ccc(F)cc3)o2)cc1	?	-33.5	.	?	.
CN(CCCC1CCCC1)C(=O)CCc1nnc(-c2ccccc2)o1	78.6	-33.1	-2.3	9.8	83.6*
Cc1ccc(NS(=O)(=O)c2cccc(C(=O)N(C)Cc3cccs3)c2)cc1	-1.3	-6.8	100.1*	0.9	8.8
C[C@H]1CCCCO[C@H](CN(C)Cc2ccc3c(c2)OCO3)[C@@H](C)CN([C@@H](C)CO)C(=O)c2cc(NS(=O)(=O)c3ccc(Cl)cc3)ccc2O1	.	-15.5[16.7 µM]	-3.9[16.7 µM]	.	1.0
C[C@@H]1CN([C@@H](C)CO)S(=O)(=O)c2ccc(-c3ccc(F)cc3)cc2O[C@@H]1CN(C)C(=O)c1ccccc1F	.	-3.9[16.7 µM]	24.5[16.7 µM]	.	7.9
C[C@@H]1CCCCO[C@H](CN(C)CC2CC2)[C@@H](C)CN([C@@H](C)CO)C(=O)c2cc(NS(=O)(=O)c3cccs3)ccc2O1	.	25.1[16.7 µM]	4.8[16.7 µM]	.	1.3
C[C@@H]1CN([C@@H](C)CO)C(=O)c2cccc(NC(=O)Nc3ccc4c(c3)OCO4)c2O[C@@H]1CN(C)C	.	.	-1.4[16.7 µM]	.	-3.3
